Results from PMC12136788.
The full ranking holds about 24,000 sequences; the median of “enrichment r” is about 0.99, and the highest 2% start at about 3.7. These entries were drawn from the full list.

B1: 120770645_120770765_141_5pUTR_ENSMUSG00000043207_ENSMUST00000058754|mouse|control|control (ssRNA)
RNA: GGGAGUUCUACAGUCCGACGAUCCUCAGCGACACGCGUCCCUCGGAGAGUGCCAGCGGUGUCACAACAAUACGGGUCCCUUCCGAGGGCUUCUUCAGACGCCCAUUCCCUCAGCUUUGCCAGAAGUGUCACAAAGACACGAUUCAACAGAGGAUUGAGCAUCA
B2: chr7:118215947:118215948:-_ENSMUSG00000005610_ENSMUST00000162415|mus_mus|FALSE|FALSE (ssRNA)
RNA: GGGAGUUCUACAGUCCGACGAUCGGUCCUUGCAAUAGACUGCCUCUGCUUGAGAACUUAGGAUGUAAUUAUUGCAUGCUGCUAAUAUUCUAUCUAAACAUUAAGGAUACUCCUAAAGUAUUUGAUGGUAGACUAUGAUUAAGACAACAGAGGAUUGAGCAUCA
B3: 78432385_78432637_487_CDS_ENSG00000162613_ENST00000370768|human|control|control (ssRNA)
RNA: GGGAGUUCUACAGUCCGACGAUCUUCAGGUGUUCCAGUUAACAUACAGGACCUUUCUGGAAGGCCACCACUGUCAGGAGCUAUCUGUAUUUUGCAUCCAGAUUCCUGUUGUAUGCGUGAGAUCUGUUCACCUCCUCUGCCAAUCAACAGAGGAUUGAGCAUCA
B4: chr8:35203877:35203878:-_ENSMUSG00000031513_ENSMUST00000033910|mus_hu|FALSE|FALSE (ssRNA)
RNA: GGGAGUUCUACAGUCCGACGAUCGGAAGGGCACAUCCAAGCAUCAAAAACAUCAGUCCGAUUGCUCCUCCAAAGGACAAACUAAUCAAAGCUUUGAUGCCUGCCAUGGCGGUGACGUCGCUCCUGGCUCCACGACCCGAGGCGCAACAGAGGAUUGAGCAUCA
B5: chr2:48026839:48026840:+_ENSG00000116062_ENST00000540021|hu_hu|hu_hu_hu_mus_False|38_108 (ssRNA)
RNA: GGGAGUUCUACAGUCCGACGAUCAUAGUGUGCCACUAGCGUCCUAAAUCUGGAACAGUGGCGGUCAUCCGAAAACUGGCCGAUGAAAAACUUGCCCAGUGAAGUAUCCACAAAGCAAACACCAUACACACGAGUGUGACCAGACAACAGAGGAUUGAGCAUCA
B6: chr16:46990815:46990816:-_ENSG00000069345_ENST00000563158|hu_hu|motif|central (ssRNA)
RNA: GGGAGUUCUACAGUCCGACGAUCUCAAAAUGAAGAUGUAAAGCUUUGUGGUUAGUUUAAAUUAUACACUCUGUAGAUACGGUACCAAUUUUAAAAGUUAUACAUAGACCAACAGAUGUCCCUCAGUUCAUCUGGAUUGAUAAGCAACAGAGGAUUGAGCAUCA
B7: chr1:220276048:220276049:+_ENSG00000067704_ENST00000302637|hu_hu|hu_hu_hu_mus_True|8_78 (ssRNA)
RNA: GGGAGUUCUACAGUCCGACGAUCGCAAAUUGCCUGGUUGGCGGGAAUUGUCCAAGGUUGUGUGGUCCAAACUAAAACGCUAACAGGGGAUGAGGCAUCUGUAAGAGACUCCAACUUCGGAGGAGGUUUUAAGAGAGGGAAUCUCAACAGAGGAUUGAGCAUCA
B8: chr9:62645482:62645483:-_ENSMUSG00000032244_ENSMUST00000034775|mus_hu|FALSE|FALSE (ssRNA)
RNA: GGGAGUUCUACAGUCCGACGAUCUACUGUGGUAUGGUUCACGUUGGCUCCAUGGCUGACUAGAAGUUUAACAACUUCAAAAUGUCCUGCUCCAGCUGCACACCAAAGAGCAGUGGCACCAUCAAUGACAUACCCGUCGAAGCGCAACAGAGGAUUGAGCAUCA
B9: chr2:232319755:232319756:-_ENSG00000115053_ENST00000322723|hu_hu|motif|central (ssRNA)
RNA: GGGAGUUCUACAGUCCGACGAUCAAAAGUUUAUAUGAAUAUCCAGUCAAAACCAACACGGUAUUGCCCUUGAAAUGUUAACGGGACGGAUUUCCAAGGAGACCACAGGACUGUAUACUGUCUUGGAAUGUCCUCAGAAGGCUCCAACAGAGGAUUGAGCAUCA
B10: 69235085_69235205_3312_3pUTR_ENSG00000135679_ENST00000462284|human|control|control (ssRNA)
RNA: GGGAGUUCUACAGUCCGACGAUCGGCUGGAGAAUAAGUACAUUUUUACAGCCGGGUGUGGUGGCUAACGCCUGUAAUCCUACUUAGCACUUUGCGAGGCCAAGACAGGAGGAUCUCUUGAGCCCAGGAGUUCGAGACCAGCCUCAACAGAGGAUUGAGCAUCA
B11: chr11:79222206:79222207:+_ENSMUSG00000020716_ENSMUST00000071325|mus_hu|FALSE|FALSE (ssRNA)
RNA: GGGAGUUCUACAGUCCGACGAUCUUUUGUAAAUUCAUCUGGAUAAUUUUCUACCCAGUUCCAAAAUGCCUUUUCCAGGCUAUUUAUAACUGCUAACUGCGCAACCUUCUUUAGGGCUUUAAAUUUAAAUGCUGUUUCCUUCAGCAACAGAGGAUUGAGCAUCA
B12: 62954625_62958383_5419_CDS_ENSG00000116641_ENST00000251157|human|control|control (ssRNA)
RNA: GGGAGUUCUACAGUCCGACGAUCUGCUUCUUGAAGUUUACCAUGAAUUGUGGAUAGUUUCUUUGCAUCCCGAUUAGCUUCAUGAAUAGGAAUAAGUACUUUGUAAACUUCAUUAACUGCUUCAUACAUGCCAGCCAUAGAGAACAACAGAGGAUUGAGCAUCA
B13: chr9:53391639:53391640:-_ENSMUSG00000032047_ENSMUST00000034547|mus_hu|motif|central (ssRNA)
RNA: GGGAGUUCUACAGUCCGACGAUCCACUUUUUGGGGAUCAAUCUCCAACAUUUUAAUGUUUGCUAGUACAACCAGACGGAAGGCUUCAUUUACUUCCCACAUUGCAAUAUCUUCUUUUUUCAAUCCCACAUCUUUAAGAACCAUCAACAGAGGAUUGAGCAUCA
B14: chr4:76721835:76721836:+_ENSG00000138768_ENST00000264904|hu_mus|hu_hu_hu_mus_True|48_48 (ssRNA)
RNA: GGGAGUUCUACAGUCCGACGAUCGUUUGGCUGGGGUUUCUGAGACGCUCUGGAAUAUAACUCAUGUUUGCUAAUAAAUCCUAGUUUUCUAUGAAAUUUCUCUUUGCCAAUCCUCUUCUCUAUUAGUUGCUUUAGUUUCUCUUUCAACAGAGGAUUGAGCAUCA

target: T1, UNK ZnF1-3 (human, UniProt Q9C0B0 31-174); test: nsRBNS (natural sequence RNA bind-n-seq); RBNS binding buffer (assumed for nsRBNS): 25 mM Tris pH 7.5, 150 mM KCl, 3 mM MgCl2, 0.01% Triton X-100, 500 ug/ml BSA, 20 U/ml SUPERase-In, 4 C; UNK is unkempt and MSI1 is Musashi-1; names of the RNAs are library labels; protein concentration not given here; high values mean tight binding
T1 sequence: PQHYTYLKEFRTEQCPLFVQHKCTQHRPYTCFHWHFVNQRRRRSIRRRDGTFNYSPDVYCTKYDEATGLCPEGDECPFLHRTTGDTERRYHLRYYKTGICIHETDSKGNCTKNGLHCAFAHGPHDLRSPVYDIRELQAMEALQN

Binder	binding signal [enrichment R]
B1	0.703
B2	1.31
B3	0.709
B4	2.82
B5	1.07
B6	0.61
B7	1.91
B8	0.893
B9	0.847
B10	1.12
B11	0.853
B12	1.01
B13	1.03
B14	0.57
